Experimental data published in PubChem BioAssay (Tox21).
Values joined by “and” are separate entries in the source; they are usually repeats but may differ in a detail not shown here. Equal entries are not always repeated. Records with an inconclusive call do not appear. Active and inactive are the calls of the source. Unless noted, the call rests on the fitted dose curve; in most records, active means well fitted curve in the direction sought with a large enough effect in the repeat runs; inconclusive means weak or mixed curves; inactive means no such curve, though single readings can be large; an effect the other way counts as inactive or inconclusive.

Columns and labels:
[1] = qHTS assay to identify small molecule agonists of the androgen receptor (AR) signaling pathway in the presence of an antagonist - cell viability counter screen (AID 1259379); further: nearly all actives have a fitted effect of over 25% in size; further: potency means the concentration at half of the fitted maximal effect
Procedure, shortened: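 Each compound was tested at 15 concentrations on MDA-kb2 cells in the presence of 3.0uM nilutamide. Viability was measured by CellTiter-Fluor fluorescence after a 16 hr incubation at 37C in a CO2-free atmosphere.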

[2] = qHTS assay to identify small molecule agonists of the estrogen receptor beta (ER-beta) signaling pathway - cell viability counter screen (AID 1259380); further: nearly all actives have a fitted effect of over 30% in size; further: potency means the concentration at half of the fitted maximal effect
Procedure, shortened: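 Compounds dissolved in DMSO were pin-transferred onto ER-beta-UAS-bla HEK293T cells that had settled 6 hr, and exposure ran 16 hr at 37C. Following the reporter read, CellTiter-Glo luminescence after 30 min at room temperature indicated cytotoxicity.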

[3] = target: Androgen receptor (Homo sapiens) (UniProt P10275); assay: qHTS assay to identify small molecule agonists of the androgen receptor (AR) signaling pathway in the presence of an antagonist (AID 1259381; calls by dose curve; further: nearly all actives have a fitted effect of over 15% in size; further: potency means the concentration at half of the fitted maximal effect)
Procedure, shortened: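 Plated MDA-kb2 cells (3,000/well) were pre-incubated 5hr, given nilutamide (3.0uM final) or buffer, then dosed with compounds in DMSO at 15 concentrations. Luciferase activity was quantified by luminescence after 16hr at 37C.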

[4] = qHTS assay to identify small molecule antagonists of the estrogen receptor beta (ER-beta) signaling pathway - cell viability counter screen (AID 1259382); further: nearly all actives have a fitted effect of over 55% in size; further: potency means the concentration at half of the fitted maximal effect
Procedure, shortened: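 CellTiter-Glo ATP luminescence measured after the LiveBLAzer read in the same wells; ER-beta-UAS-bla HEK293T cells, 16 hr compound treatment with 1nM 17-beta-estradiol agonist at 37C, 5% CO2.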

[5] = qHTS assay to identify small molecule agonists of the estrogen receptor alpha (ER-alpha) signaling pathway in the presence of an antagonist - cell viability counter screen (AID 1259386);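 further: cells exposed to compounds for 22 h at 37 °C before the viability read; nearly all actives have a fitted effect of over 30% in size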; further: potency means the concentration at half of the fitted maximal effect
Procedure, shortened: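 Using estrogen-depleted VM7Luc4E2 cells, the 15-concentration compound series was applied together with 10.0nM ICI-182,780 and incubated 22hr at 37C/5% CO2. Cell viability was then scored by CellTiter-Fluor.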

[6] = target: Progesterone receptor (Homo sapiens) (UniProt P06401); assay: qHTS assay to identify small molecule agonists of the progesterone receptor (PR) signaling pathway (AID 1346784; calls by dose curve; further: nearly all actives have a fitted effect of over 30% in size)
Procedure, shortened: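 Beta-lactamase reporter read-out: after 16 hr compound treatment at 37C and a further 2 hr at room temperature with LiveBLAzer B/G FRET substrate, fluorescence was measured in PR-UAS-bla HEK 293T cells grown in 2% charcoal-stripped serum.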

[7] = qHTS assay to identify small molecule agonists of the progesterone receptor (PR) signaling pathway - cell viability counter screen (AID 1346799; calls by dose curve; further: nearly all actives have a fitted effect of over 45% in size; further: potency means the concentration at half of the fitted maximal effect)
Procedure, shortened: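 Luminescence from CellTiter-Glo, added after the beta-lactamase FRET read in the same wells, gave cytotoxicity in PR-UAS-bla HEK293T cells treated with compounds for 16 hr at 37C.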

[8] = Human pregnane X receptor (PXR) small molecule agonists, qHTS cell viability counter screen (AID 1346977); further: nearly all actives have a fitted effect of over 50% in size; further: potency means the concentration at half of the fitted maximal effect
Procedure, shortened: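 PXR-Luc HepG2, 2,000 cells/well, 5% charcoal-stripped FBS; 5hr settle; cpd 24hr, 37C/5% CO2; CellTiter-Fluor at 23hr, read 1hr later (fluorescence).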

[9] = target: Estrogen receptor (Homo sapiens) (UniProt P03372); assay: qHTS assay to identify small molecule agonists of the estrogen receptor alpha (ER-alpha) signaling pathway in the presence of an antagonist (AID 1259383; calls by dose curve; further: top concentration of the series differs between compounds; nearly all actives have a fitted effect of over 15% in size)
Procedure, shortened: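 Luminescent ERE-luciferase reporter, VM7Luc4E2 cells (endogenous ER-alpha); 10.0nM ICI-182,780 final; 15-point compound titration; 22hr at 37C; ONE-Glo, 30min RT.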

[10] = qHTS assay to identify small molecule agonists or antagonists of the thyroid stimulating hormone receptor (TSHR) signaling pathway - wild type cell line counter screen (AID 1259384; calls by dose curve)
Procedure, shortened: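 Wild-type Hek293 cells, 800/well, 18 h at 37C, then compound with Ro20-1724 for 30 min RT. cAMP by HTRF (cAMP-d2/anti-cAMP cryptate), 1 h RT, fluorescence read. 15 concentrations, triplicates.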

[11] = target: Thyrotropin receptor (Homo sapiens) (UniProt P16473); assay: qHTS assay to identify small molecule antagonists of the thyroid stimulating hormone receptor (TSHR) signaling pathway (AID 1259385; calls by dose curve; further: nearly all actives have a fitted effect of over 20% in size; further: potency means the concentration at half of the fitted maximal effect)
Procedure, shortened: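 TSHR-HEK293 cells (800/well) plated 18 h, then compounds with Ro20-1724 and TSH at 1.5 ng/mL final, 30 min at room temperature. cAMP quantified by HTRF (cAMP-d2/anti-cAMP-cryptate, 1 h); 15 concentrations in triplicate.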

[12] = target: Progesterone receptor (Homo sapiens) (UniProt P06401); assay: qHTS assay to identify small molecule antagonists of the progesterone receptor (PR) signaling pathway (AID 1346795; active means well fitted inhibition curve with a large enough effect in the signal ratio in the repeat runs, not every such curve was filed as active; the % refers to the signal ratio; further: potency means the concentration at half of the fitted maximal effect)
Procedure, shortened: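 Read-out is fluorescence from the LiveBLAzer B/G FRET substrate, cleaved by a UAS-controlled beta-lactamase in PR-UAS-bla HEK293T cells after 16 hr exposure to compound plus 1 nM promegestone (final), followed by 2 hr at room temperature.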

[13] = qHTS assay to identify small molecule antagonists of the progesterone receptor (PR) signaling pathway - cell viability counter screen (AID 1346798); further: nearly all actives have a fitted effect of over 50% in size; further: potency means the concentration at half of the fitted maximal effect
Procedure, shortened: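 HEK293T PR-UAS-bla, 2% charcoal-stripped FBS; 4 hr pre-plate; cpd + R5020, 16 h 37C; LiveBLAzer read first; then CellTiter-Glo 30 min RT, luminescence.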

[14] = qHTS assay to identify small molecule antagonists of the TGF-beta/Smad signaling pathway - cell viability counter screen (AID 1346824); further: nearly all actives have a fitted effect of over 50% in size; further: potency means the concentration at half of the fitted maximal effect
Procedure, shortened: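 SBE-bla HEK 293T cells, incubated overnight, then compound plus 0.25 ng/mL TGF-beta1 (stock added) for 5 hr at 37 C. Viability was read in the same wells by CellTiter-Glo luminescence after 30 min at room temperature.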

[15] = qHTS assay to identify small molecule agonists of the TGF-beta/Smad signaling pathway - cell viability counter screen (AID 1346829); further: nearly all actives have a fitted effect of over 45% in size; further: potency means the concentration at half of the fitted maximal effect
Procedure, shortened: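 CellTiter-Glo luminescence readout; SBE-bla HEK 293T cells, overnight plating, compound 5 hr at 37 C/5% CO2, then bla substrate 2 hr RT, then CellTiter-Glo 30 min RT.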

[16] = qHTS assay to identify small molecule agonists of the TGF-beta/Smad signaling pathway (AID 1346859; active means well fitted activation curve with a large enough effect in the signal ratio in the repeat runs, not every such curve was filed as active; the % refers to the signal ratio; further: series mostly up to about 77 µM)
Procedure, shortened: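 SBE-bla HEK 293T, 4,000 cells/well, plated o/n; cpd in DMSO, 5 hr, 37 C/5% CO2; B/G FRET substrate 2 hr RT; ex 405, em 460/530 nm.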

[17] = target: Thyrotropin-releasing hormone receptor (Homo sapiens) (UniProt P34981); assay: qHTS assay to identify small molecule antagonists of the thyrotropin-releasing hormone receptor (TRHR) signaling pathway (AID 1346877; active means well fitted inhibition curve with a large enough effect in the repeat runs, not every such curve was filed as active; further: series mostly up to about 51 µM)
Procedure, shortened: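 Calcium signal in dye-loaded TRHR/HEK293 cells; compounds added 5 min before TRH (1 nM final); fluorescence monitored 3 min at 1 s steps.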

[18] = target: Thyrotropin-releasing hormone receptor (Homo sapiens) (UniProt P34981); assay: qHTS assay to identify small molecule agonists of the thyrotropin-releasing hormone receptor (TRHR) signaling pathway (AID 1346891; calls by dose curve; further: potency means the concentration at half of the fitted maximal effect; on activation: series mostly up to about 58 µM)
Procedure, shortened: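 Intracellular calcium rise, read as fluorescence every second for 3 min, served as the agonist signal in dye-loaded HEK293 cells expressing TRHR; each compound ran at 15 concentrations in triplicate.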

Measured: Potency

Thyrotropin receptor (Homo sapiens), sequence (P16473 whole entry, looked up): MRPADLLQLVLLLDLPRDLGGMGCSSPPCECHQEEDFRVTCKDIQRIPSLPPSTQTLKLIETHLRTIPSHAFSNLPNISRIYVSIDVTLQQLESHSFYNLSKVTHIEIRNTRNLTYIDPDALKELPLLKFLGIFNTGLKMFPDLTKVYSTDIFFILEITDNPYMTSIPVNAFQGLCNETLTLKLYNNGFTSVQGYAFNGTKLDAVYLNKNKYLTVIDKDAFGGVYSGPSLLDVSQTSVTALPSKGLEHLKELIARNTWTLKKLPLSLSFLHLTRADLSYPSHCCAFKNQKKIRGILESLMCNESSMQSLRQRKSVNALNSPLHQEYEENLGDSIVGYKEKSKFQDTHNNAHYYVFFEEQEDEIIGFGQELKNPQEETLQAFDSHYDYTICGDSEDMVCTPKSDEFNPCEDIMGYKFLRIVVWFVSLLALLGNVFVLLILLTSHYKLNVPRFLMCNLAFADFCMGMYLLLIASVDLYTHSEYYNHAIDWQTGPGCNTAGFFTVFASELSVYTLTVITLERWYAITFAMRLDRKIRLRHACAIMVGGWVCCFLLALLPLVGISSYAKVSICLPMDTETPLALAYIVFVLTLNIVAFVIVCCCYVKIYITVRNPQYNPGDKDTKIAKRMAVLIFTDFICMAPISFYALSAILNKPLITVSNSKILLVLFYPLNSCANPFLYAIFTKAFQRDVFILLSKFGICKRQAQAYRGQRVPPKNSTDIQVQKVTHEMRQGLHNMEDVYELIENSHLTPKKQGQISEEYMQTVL
Thyrotropin-releasing hormone receptor (Homo sapiens), sequence (P34981 whole entry, looked up): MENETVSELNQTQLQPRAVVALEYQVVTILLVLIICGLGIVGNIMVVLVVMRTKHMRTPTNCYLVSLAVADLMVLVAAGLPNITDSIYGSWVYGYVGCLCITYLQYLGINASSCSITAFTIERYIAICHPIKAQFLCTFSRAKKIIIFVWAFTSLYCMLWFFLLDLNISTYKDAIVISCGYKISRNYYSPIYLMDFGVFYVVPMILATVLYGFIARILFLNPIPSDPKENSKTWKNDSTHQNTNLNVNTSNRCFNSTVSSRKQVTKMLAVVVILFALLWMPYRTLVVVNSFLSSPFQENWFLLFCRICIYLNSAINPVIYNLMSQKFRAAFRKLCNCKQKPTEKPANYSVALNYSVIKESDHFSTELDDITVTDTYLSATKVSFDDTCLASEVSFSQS
Androgen receptor (Homo sapiens), sequence (P10275 whole entry, looked up): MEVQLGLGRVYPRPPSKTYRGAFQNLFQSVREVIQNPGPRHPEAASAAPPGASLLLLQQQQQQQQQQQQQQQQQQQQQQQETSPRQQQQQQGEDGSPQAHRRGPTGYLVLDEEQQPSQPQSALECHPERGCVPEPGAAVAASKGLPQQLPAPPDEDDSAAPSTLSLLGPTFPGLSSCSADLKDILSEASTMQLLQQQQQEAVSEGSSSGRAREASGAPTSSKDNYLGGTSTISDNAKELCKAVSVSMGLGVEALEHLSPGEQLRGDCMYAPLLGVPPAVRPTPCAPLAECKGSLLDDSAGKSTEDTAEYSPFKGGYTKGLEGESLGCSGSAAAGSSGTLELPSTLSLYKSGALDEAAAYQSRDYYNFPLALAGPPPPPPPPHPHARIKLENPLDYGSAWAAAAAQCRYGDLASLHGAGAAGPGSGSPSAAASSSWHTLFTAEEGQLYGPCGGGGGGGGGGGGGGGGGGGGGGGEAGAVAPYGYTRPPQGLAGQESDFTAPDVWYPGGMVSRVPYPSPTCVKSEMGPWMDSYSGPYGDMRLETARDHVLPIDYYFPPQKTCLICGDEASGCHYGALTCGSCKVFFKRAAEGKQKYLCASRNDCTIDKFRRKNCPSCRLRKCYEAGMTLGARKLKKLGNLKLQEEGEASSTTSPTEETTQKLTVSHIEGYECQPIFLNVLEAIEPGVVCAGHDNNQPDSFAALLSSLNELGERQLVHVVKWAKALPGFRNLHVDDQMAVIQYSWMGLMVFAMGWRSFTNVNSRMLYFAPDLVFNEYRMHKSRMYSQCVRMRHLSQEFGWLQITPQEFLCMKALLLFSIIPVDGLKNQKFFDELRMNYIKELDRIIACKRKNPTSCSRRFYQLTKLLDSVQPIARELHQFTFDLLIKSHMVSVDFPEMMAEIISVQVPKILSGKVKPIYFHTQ
Estrogen receptor (Homo sapiens), sequence (P03372 whole entry, looked up): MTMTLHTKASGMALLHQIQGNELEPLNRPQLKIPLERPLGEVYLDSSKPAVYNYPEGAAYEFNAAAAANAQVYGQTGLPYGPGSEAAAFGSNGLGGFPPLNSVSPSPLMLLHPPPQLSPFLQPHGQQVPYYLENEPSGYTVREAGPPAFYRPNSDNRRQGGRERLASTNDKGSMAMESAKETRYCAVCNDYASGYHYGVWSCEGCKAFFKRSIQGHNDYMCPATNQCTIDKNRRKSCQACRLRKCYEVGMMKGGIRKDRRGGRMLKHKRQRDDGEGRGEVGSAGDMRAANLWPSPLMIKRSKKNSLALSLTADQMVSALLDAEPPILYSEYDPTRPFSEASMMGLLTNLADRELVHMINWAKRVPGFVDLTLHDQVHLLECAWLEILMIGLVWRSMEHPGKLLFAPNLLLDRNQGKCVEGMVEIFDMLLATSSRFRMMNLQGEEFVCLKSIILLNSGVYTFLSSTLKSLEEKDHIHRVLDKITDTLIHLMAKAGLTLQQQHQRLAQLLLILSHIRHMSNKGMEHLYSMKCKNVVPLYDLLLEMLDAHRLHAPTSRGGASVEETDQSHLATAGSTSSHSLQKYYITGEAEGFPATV
Progesterone receptor (Homo sapiens), sequence (P06401 whole entry, looked up): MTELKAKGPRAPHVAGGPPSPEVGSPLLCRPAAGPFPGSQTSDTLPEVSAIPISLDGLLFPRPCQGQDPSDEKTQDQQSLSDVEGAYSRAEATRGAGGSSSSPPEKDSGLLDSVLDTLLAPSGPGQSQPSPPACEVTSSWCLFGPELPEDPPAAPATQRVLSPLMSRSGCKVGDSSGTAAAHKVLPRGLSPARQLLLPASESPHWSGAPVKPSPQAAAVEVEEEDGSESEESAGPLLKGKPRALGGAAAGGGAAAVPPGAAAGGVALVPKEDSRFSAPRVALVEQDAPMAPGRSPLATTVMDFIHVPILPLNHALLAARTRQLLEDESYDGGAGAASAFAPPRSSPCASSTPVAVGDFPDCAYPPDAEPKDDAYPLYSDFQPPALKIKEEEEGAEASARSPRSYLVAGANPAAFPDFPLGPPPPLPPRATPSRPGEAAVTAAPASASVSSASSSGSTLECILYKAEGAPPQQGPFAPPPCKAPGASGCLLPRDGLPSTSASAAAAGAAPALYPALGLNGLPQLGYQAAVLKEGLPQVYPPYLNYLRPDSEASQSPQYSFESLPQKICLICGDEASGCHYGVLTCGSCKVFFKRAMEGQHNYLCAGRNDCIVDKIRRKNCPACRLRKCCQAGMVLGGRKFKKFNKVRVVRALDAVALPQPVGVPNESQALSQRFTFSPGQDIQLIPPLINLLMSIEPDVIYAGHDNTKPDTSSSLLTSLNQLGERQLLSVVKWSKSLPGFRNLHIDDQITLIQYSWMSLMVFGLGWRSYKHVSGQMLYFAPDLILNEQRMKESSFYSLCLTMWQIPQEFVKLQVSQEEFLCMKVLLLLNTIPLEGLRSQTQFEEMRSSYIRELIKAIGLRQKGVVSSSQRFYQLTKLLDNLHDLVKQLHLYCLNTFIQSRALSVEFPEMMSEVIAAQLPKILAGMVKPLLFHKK

C[C@H]1O[C@@H](O[C@H]2[C@@H](O)C[C@H](O[C@H]3[C@@H](O)C[C@H](O[C@H]4CC[C@@]5(C)[C@H](CC[C@@H]6[C@@H]5C[C@@H](O)[C@]5(C)[C@@H](C7=CC(=O)OC7)CC[C@]65O)C4)O[C@@H]3C)O[C@@H]2C)C[C@H](O)[C@@H]1O
active: [2] 86.4 nM and 95.8 nM | [3] 172 nM | [4] 61.2 nM and 76.1 nM | [7] 122 nM and 191 nM
inactive: [1] | [5] | [6] | [8]

C(=C/c1ccccc1)/c1ccccc1
inactive: [1] | [2] | [4] | [9] | [10] | [11] | [5] | [6] | [12] | [13] | [7] | [14] | [15] | [16] | [17] | [18] | [8]

CCOC(=O)[C@@](C)(N)Cc1ccc(O)c(O)c1
inactive: [1] | [2] | [4] | [9] | [10] | [11] | [5] | [6] | [12] | [14] | [16] | [17] | [18] | [8]

CCCOc1sc(C(=O)N2CCC(c3cc(CN)ccc3F)CC2)c(C)c1Br
active: [1] 56 µM | [2] 28.1 µM | [11] 56 µM | [13] 25 µM | [14] 50.4 µM | [15] 44.9 µM | [18] 31.8 µM | [8] 28.1 µM
inactive: [3] | [9] | [10]

NC(=O)c1ccccc1N
inactive: [1] | [2] | [3] | [9] | [10] | [11] | [5] | [6] | [12] | [13] | [7] | [14] | [15] | [16] | [17] | [18] | [8]

CCCCCCCCCCCCCc1ccccc1
inactive: [1] | [2] | [4] | [9] | [10] | [11] | [5] | [6] | [12] | [14] | [15] | [16] | [8]

Cc1cc2c(C(C)C)c(O)c(O)c(C=O)c2c(O)c1-c1c(C)cc2c(C(C)C)c(O)c(O)c(C=O)c2c1O
active: [1] 29.8 µM | [2] 13.3 µM | [4] 23.7 µM | [12] 13.3 µM | [8] 18.8 µM
inactive: [9] | [10] | [11] | [16] | [17] | [18]

C/C=C/C(=O)Oc1c(CCCCCC(C)C)cc([N+](=O)[O-])cc1[N+](=O)[O-]
active: [1] 15.4 µM | [2] 30.6 µM | [4] 48.6 µM | [5] 9.69 µM | [12] 19.3 µM | [8] 15.4 µM
inactive: [9] | [10] | [11] | [17] | [18]

Cc1c(C(=O)O)cccc1[N+](=O)[O-]
inactive: [1] | [2] | [3] | [4] | [10] | [11] | [5] | [6] | [12] | [14] | [15] | [16] | [17] | [18]

COC(=O)C1=C(C)NC(C)=C(C(=O)OCCCN2CCC(c3ccccc3)(c3ccccc3)CC2)C1c1cccc([N+](=O)[O-])c1 (stereo unspecified)
inactive: [3] | [10] | [14] | [16] | [17] | [18]
active: [1] 29.8 µM | [2] 23.7 µM | [12] 18.8 µM | [7] 13.3 µM | [8] 26.6 µM

NC(=O)c1nc(-c2cccc(-c3cc(F)ccc3OCC(F)(F)C(F)(F)F)c2)n[nH]1
active: [2] 61.1 µM | [12] 34.4 µM | [8] 54.5 µM
inactive: [1] | [3] | [9] | [10] | [14] | [15] | [16] | [17] | [18]

CCCCCCCCC(C)=O
inactive: [1] | [2] | [3] | [4] | [9] | [10] | [5] | [6] | [12] | [13] | [7] | [14] | [15] | [16] | [17] | [18]

CC(C)c1ccccc1N
inactive: [1] | [2] | [4] | [9] | [10] | [11] | [5] | [6] | [12] | [13] | [7] | [14] | [15] | [16] | [17] | [18] | [8]

CCCCCCCCCCCCCCCC
inactive: [1] | [2] | [4] | [9] | [10] | [5] | [6] | [12] | [7] | [14] | [15] | [16] | [8]

CCCC(C)CCC(C)=O (stereo unspecified)
inactive: [1] | [2] | [3] | [9] | [10] | [11] | [5] | [6] | [12] | [7] | [14] | [15] | [16] | [18] | [8]

CC(=O)OC1CCCCC1
inactive: [1] | [2] | [3] | [9] | [10] | [11] | [6] | [12] | [13] | [7] | [14] | [15] | [16] | [17] | [18] | [8]

CN1[C@@H]2CC[C@@H]1CC(OC(=O)C(CO)c1ccccc1)C2 (stereo partly specified)
inactive: [1] | [2] | [4] | [5] | [6] | [12] | [13] | [14] | [15] | [16] | [8]

C=CC(C)C#N (stereo unspecified)
inactive: [1] | [2] | [5] | [6] | [13] | [14] | [16] | [8]

CNC(=S)NN
active: [2] 17.2 µM | [12] 8.63 µM | [13] 13.7 µM | [8] 12.2 µM
inactive: [1] | [9] | [10] | [5] | [14] | [15] | [16]
